Nrf2 activator – activates Nrf2 signaling; AREc32 ARE-luciferase reporter (MCF7-derived line), luminescence, 24 h; hit rate 0.31% among 410,000; Potency, µM (top dose mostly 46.1 µM), without a hit: at the top dose activation, actives largely listed as activators; further: potency means the concentration at half of the fitted maximal effect; % of control where 0% means no effect; nearly all actives have a fitted effect of over 65% in size
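For detection, Steady-Glo was added and plates sat 30 min at RT; before that, AREc32_Fluc cells grown overnight in OPTI-MEM/5% FBS had been treated with 23 nL compound for 24 hr at 37 deg C.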
LDHA block – blocks human lactate dehydrogenase A; P00338; purified LDHA, NADH/diaphorase-resazurin fluorescence; active compounds read low; activity change, % (values are at about 110 or 230 µM); hit rate 0.15% among 480,000; AID 1347041; in the data active means activity change below about -30%; inconclusive means mostly about -25% to -30%;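 further: plate controls were DMSO wells for no effect and wells without enzyme for full effect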
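Human LDH5 at 2 nM final in Tris HCl pH 7.4 with 0.06 mM NADH and 0.2 mM pyruvate, reacted 5 minutes at room temperature. Remaining NADH coupled via diaphorase/resazurin; resorufin fluorescence read at 0 and 20 minutes, normalized to enzyme-free and DMSO wells.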
Nrf2 inh – blocks Nrf2 signaling; A549 ARE-Fluc reporter, luciferase luminescence, 18-24 h; hit rate 2.1% among 360,000; AID 504444; Potency, µM (series often up to 46 µM), for inactives: at the top dose activity change, negative = inhibition, usual class: inhibitors; further: potency means the concentration at half of the fitted maximal effect; on the % scale 0 is the no-effect control and ±100 the full control effect; nearly all actives have a fitted effect of over 60% in size
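Concentration-response testing used A549 ARE_Fluc cells at 5000 cells/well. Following an 18-24 h compound incubation, viability was read by fluorescence (Ex 405/Em 525) and luciferase output by luminescence.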
A549 tox – A549 cytotoxicity, counter-screen for Nrf2 inhibitors; A549 ARE-Fluc cells, CellTiter-Fluor viability, 18-24 h; Potency, µM (doses to about 46 µM), for inactives: at the highest dose activity change, negative = cytotoxicity, most hits filed as inhibitors; hit rate 0.16% among 390,000; further: potency means the concentration at half of the fitted maximal effect; on the % scale 0 is the no-effect control and ±100 the full control effect
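A549 ARE_Fluc cells in 5% FBS OPTI-MEM were exposed to compounds in concentration-response for 18-24 h at 37 deg C. Viability was read by CellTiter-Fluor fluorescence (Ex 405/Em 525) after 30 min, before the luciferase read.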
IDH1 R132H inh – inhibitors of human mutant IDH1 R132H; O75874; IDH1-R132H enzyme, NADPH consumption, diaphorase/resazurin fluorescence; Potency, µM (doses to about 76.6 µM), for inactives: top-dose activity change, negative = inhibition, usual class: inhibitors; hit rate 0.093% among 390,000; further: potency means the concentration at half of the fitted maximal effect; on the % scale 0 is the no-effect control and ±100 the full control effect; nearly all actives have a fitted effect of over 65% in size
Target sequence (O75874 whole entry R132H, stated change not applied): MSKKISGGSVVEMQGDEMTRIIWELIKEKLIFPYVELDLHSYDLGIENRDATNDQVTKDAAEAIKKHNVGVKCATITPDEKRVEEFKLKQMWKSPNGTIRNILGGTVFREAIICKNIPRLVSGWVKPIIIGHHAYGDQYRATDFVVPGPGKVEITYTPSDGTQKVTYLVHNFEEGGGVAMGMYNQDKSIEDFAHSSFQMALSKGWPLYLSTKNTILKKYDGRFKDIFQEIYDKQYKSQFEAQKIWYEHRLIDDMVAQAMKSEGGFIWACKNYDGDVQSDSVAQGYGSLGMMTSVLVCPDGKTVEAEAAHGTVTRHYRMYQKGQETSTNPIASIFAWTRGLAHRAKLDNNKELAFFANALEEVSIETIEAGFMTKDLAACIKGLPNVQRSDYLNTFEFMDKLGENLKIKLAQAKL
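IDH1-R132H (0.5 ug/mL) preincubated 30 min with compound, then NADPH (0.016 mM) and alpha-KG (2 mM) added; 80 min at RT, pH 7.5. Remaining NADPH coupled via diaphorase/resazurin to fluorescence (540/590 nm); concentration-response curves normalized to no-enzyme control.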
12-LOX inh – ALOX12 (human) lipoxygenase inhibition; P18054; purified 12hLO, xylenol orange hydroperoxide absorbance; AID 1671190; hit rate 1.1% among 580,000; Potency, µM (series often up to 108 µM), for the others: top-dose activity change, negative = inhibition, hits mostly inhibitors; further: potency means the concentration at half of the fitted maximal effect; on the % scale 0 is the no-effect control and ±100 the full control effect
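Hydroperoxide product was detected by ferrous iron/xylenol orange as the 573 to 405 nm absorbance ratio. Arachidonic acid at 40 uM (final) was turned over for 30 min at room temperature by 150 nM human 12hLO, pH 7.0 Hepes buffer, after 15 min compound preincubation.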
The depositor's hits bear a star; ? = inconclusive; . = not tested or not shown; [ ] = remark or other dose. This is a sample that favours compounds with a hit; in the whole collection about 2.7% have one here. Unless noted, the call rests on the fitted dose curve; in most records, active means well fitted curve in the direction sought with a large enough effect; inconclusive means small, poorly fitted or top-dose-only effect, or another doubt; inactive means no such curve, though single readings can be large; an effect the other way counts as inactive or inconclusive.

SMILES	Nrf2 activator	LDHA block	Nrf2 inh	A549 tox	IDH1 R132H inh	12-LOX inh
O=C(COC(=O)c1ccc(O)cc1O)c1ccc(Cl)cc1	3%	-4	1%	-1%	6%	45µM*
CCCCNC(=S)Nc1ccc(C)c(Cl)c1	.	-1	.	.	.	?
Cc1ccc(S(=O)(=O)CCSc2nc(C)cc(C)c2C#N)cc1	4%	-8	21µM*	-21%	3%	1%
Cc1cc(=O)oc2cc(OS(=O)(=O)c3ccc(F)cc3)ccc12	.	10	.	.	.	36%
CC(C)(C)C(=O)N(Cc1ccc(Cl)cc1)c1cnccn1	0%	-4	18µM*	-1%	4%	-3%
COc1ccccc1CNC(=O)Cc1c(C)nc2ccccc2c1C	.	3	.	.	.	6%
O=C(Nc1ccc(F)c(Cl)c1)c1ccccc1OCC1CCCO1 (stereo not given)	.	7	.	.	.	14%
Cn1c(=O)[nH]c(=O)c2[nH]c(N3CCN(c4ccccc4)CC3)nc21	.	6	.	.	.	14%
CCCn1c(=O)[nH]c(=O)c2c1nc(-c1ccc(C#N)cc1)n2CCN1CCOCC1	.	-20	.	.	.	28µM*
CC(=O)N1CCc2c(sc3c2c(=O)n(Cc2ccccc2)c(=O)n3Cc2ccc(C)cc2)C1	0%	-5	3%	1%	2%	-15%
CCCNC(=O)Nc1cc(S(=O)(=O)N2CCOCC2)ccc1NCC1CCCO1 (stereo not given)	.	7	.	.	.	26%
Cc1cccc(N2CCN(C(=O)C3CCN(c4ncnc5c4nc4n5CCCCC4)CC3)CC2)c1C	0%	0	21µM*	?	-1%	-5%
Cc1ccccc1S(=O)(=O)Cc1ccc(C(=O)N2CCN(c3cccc(C)c3C)CC2)o1	-1%	-2	10µM*	?	7%	-4%
CC(C)N1CCN(c2ccc3nnc(C4CCC4)n3n2)CC1	.	.	.	.	.	43%
Cc1ccc(NC(=S)N(C)N)cc1Cl	2%	-2	6%	-8%	1%	?
O=S(=O)(c1ccc(-c2csc(Nc3cccc4ccccc34)n2)cc1)N1CCCCC1	.	3	.	.	.	16µM*
CC(=O)N1CCN(Cc2nnc(C(C)(C)C)o2)CC1	.	4	.	.	.	49%
COc1ccccc1-c1[nH]nc2ncc(-c3ccccc3C)nc12	.	.	.	.	.	23%[176 µM]
Cc1ccccc1S(=O)(=O)Cc1ccc(C(=O)N2CC(C)CC(C)C2)o1 (stereo not given)	0%	-2	9%	2%	-6%	6%
N#CC1=C2SCN(Cc3ccccc3)CN2C(=O)CC1c1ccc2c(c1)OCO2 (stereo not given)	0%	12	0%	12%	10%	40µM*
C[C@H](CO)N1C[C@H](C)[C@@H](CN(C)S(=O)(=O)c2ccc(F)cc2)Oc2c(NC(=O)Nc3ccc(C(F)(F)F)cc3)cccc2C1=O	0%	0	18µM*	-15%	-11%	-10%
COc1ccc(NC(=O)Nc2cccs2)cc1Cl	?	0	-1%	-8%	4%	40µM*
CCN(C(=O)CN1CCN(C)CC1)c1cccc2ccccc12	-1%	-36*	-10%	-3%	1%	?
CCCc1nc2ccccc2n1CC(O)c1ccccc1 (stereo not given)	.	-1	.	.	.	21%
Cc1ccc(Cc2c(-c3ccc(Cl)cc3)nc3c(Cl)cc(C(F)(F)F)cn23)cc1	4%	-4	.	.	.	35µM*
SMILES	Nrf2 activator	LDHA block	Nrf2 inh	A549 tox	IDH1 R132H inh	12-LOX inh
CC(Sc1nc(CN2CCOCC2)nc2ccccc12)C(=O)Nc1ccc(F)cc1F (stereo not given)	.	-33*	.	.	.	-26%
COc1cc(NC2c3ccccc3C(=O)N2c2ccccc2C)cc(OC)c1OC (stereo not given)	.	-19	.	.	.	3%
CCOc1ccc(NS(=O)(=O)c2ccc3c(c2)CCN3C(=O)C2CCC2)cc1	0%	-4	?	-8%	-1%	-11%
O=C(Nc1nnc(-c2ccccc2F)s1)Nc1ccccc1F	8.9µM*	-7	10%	9%	-14%	3%
O=C1NC(=Nc2ccccc2)S/C1=C\C=C\c1ccco1	7.1µM*	3	10%	?	-1%	50µM*
COc1cccc(F)c1-c1ccc(COc2ccc3c(cnn3CCC(=O)O)c2)cc1	.	.	.	.	.	22µM*
CC(C)[n+]1ccn(C2=C([O-])c3ccccc3C(=O)/C2=N\S(=O)(=O)c2ccccc2)c1	-2%	36	23µM*	-8%	20%	-20%
CCCCc1cc(=O)oc2cc(OCC(=O)NCc3ccc(S(N)(=O)=O)cc3)ccc12	.	-4	.	.	.	?
COc1ccc(NS(=O)(=O)c2ccc(NC(=O)c3ccc(CN4CCOCC4)cc3)cc2)cc1	5%	3	?	-2%	0%	-11%
O=C(Nc1ccc(SCc2cccnc2)cc1)c1ccc[n+]([O-])c1	.	2	.	.	.	?
CC(C)(Oc1ccc(Cl)cc1)C(=O)NC1=NN(c2ccccc2)C(=O)C1	6%	-2	?	?	2%	50µM*
O=C(NC1(C(F)(F)F)C(=O)Nc2c1c(=O)[nH]c(=O)n2-c1ccccc1)c1ccccc1 (stereo not given)	0%	-2	5%	-5%	0%	?
CCCCCC(=O)Nc1nc(C)c(-c2csc(Nc3cc(Cl)ccc3OC)n2)s1	7%	5	5%	2%	-17%	-11%
CC1CCc2c(sc3ncnc(SCC(=O)N(C)C)c23)C1 (stereo not given)	.	13	.	.	.	-11%
O=C(Nc1ccc(F)cc1)N1CCN(c2nc3ccccc3s2)CC1	2%	-3	21µM*	-7%	-1%	-27%
O=c1c2ccccc2nc2sc(COc3ccc(Br)cc3)nn12	.	2	.	.	.	1%
COc1cc(OC)c2c(-c3ccccc3)cc(=O)oc2c1C(CC(=O)N1CCCC1)c1ccc2c(c1)OCO2 (stereo not given)	10%	1	?	?	-15%	50µM*
CCC(=O)/C=C1/Sc2ccc(OC)cc2N1CCO	0%	-10	0%	-4%	-1%	-16%
COc1ccc2sc(/C=C/c3ccccc3O)[n+](C)c2c1	11%	-1	3%	-20%	0%	40µM*
Cc1cccc(N2CCN(C(=O)c3cc(S(=O)(=O)N4CCCC4)cn3C)CC2)c1C	-2%	0	18µM*	-7%	-1%	-2%

Screening results deposited in PubChem by National Center for Advancing Translational Sciences (NCATS).
